Read-out in assay [1]: Interleukin-1 alpha (IL1a), IL1A (gene 3552)
Description: BSK_LPS_IL1a: BioMAP Diversity Plus: LPS Assay for Interleukin-1 alpha (IL1a) Biomarker Activity (AID 2283080). To be noted: primary human HUVEC with PBMC; actives raise or lower the signal. An outline of the steps: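 ELISA read-out of IL-1 alpha from a human primary vascular co-culture (endothelium plus PBMC) under LPS, sampled 24 hours post-dosing. Activity was fitted in both directions relative to DMSO controls.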

Read-out in assay [2]: Monocyte Chemoattractant Protein-1 (MCP1), CCL2 (gene 6347)
Description: BSK_LPS_MCP1: BioMAP Diversity Plus: LPS Assay for Monocyte Chemoattractant Protein-1 (MCP1) Biomarker Activity (AID 2283081).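 For AC50: secreted MCP-1 protein quantified by ELISA in culture supernatant.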 To be noted: primary human HUVEC with PBMC; actives raise or lower the signal. An outline of the steps:
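Human endothelial–PBMC co-cultures were dosed with chemical, then LPS-driven MCP-1 levels were quantified by ELISA at 24 h. Activity in either direction was fitted versus DMSO negative control.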

Assay [3] is described as follows: BSK_LPS_PGE2: BioMAP Diversity Plus: LPS Assay for Prostaglandin E2 (PGE2) Biomarker Activity (AID 2283082).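 For AC50: secreted prostaglandin E2 measured by ELISA in LPS-stimulated co-culture.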 The conditions noted are these: primary human HUVEC with PBMC; actives raise or lower the signal. The method in brief:
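LPS-activated HUVEC/PBMC co-culture; cmpd dosed, 24 h; PGE2 by ELISA; bidirectional fit vs DMSO; SRB (0.1%, TCA-fixed, 560 nm) in parallel plates for overt cytotox.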

Read-out in assay [4]: Macrophage colony-stimulating factor (MCSF), CSF1 (gene 1435)
Description: BSK_LPS_MCSF: BioMAP Diversity Plus: LPS Assay for Macrophage colony-stimulating factor (MCSF) Biomarker Activity (AID 2283083). The conditions noted are these: primary human HUVEC with PBMC; actives raise or lower the signal. The method in brief:
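ELISA readout of M-CSF after 24 h compound exposure in a human endothelial/PBMC co-culture. Activity, in either direction, is fitted relative to DMSO vehicle.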

Read-out in assay [5]: Tissue Factor, F3 (gene 2152)
As to the kind of experiment: BSK_LPS_TissueFactor: BioMAP Diversity Plus: LPS Assay for Tissue Factor Biomarker Activity (AID 2283084). The conditions noted are these: primary human HUVEC with PBMC; actives raise or lower the signal. An outline of the steps: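 ELISA signal for cell-surface Tissue Factor (CD142) was read 24 h after compound dosing of an LPS-stimulated human endothelial–PBMC primary co-culture. Gain or loss of signal was scored relative to DMSO.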

Read-out in assay [6]: Tumor necrosis factor (Homo sapiens) (UniProt P01375)
Description: BSK_LPS_TNFa: BioMAP Diversity Plus: LPS Assay for Tumour Necrosis Factor alpha (TNFa) Biomarker Activity (AID 2283085). To be noted: primary human HUVEC with PBMC; actives raise or lower the signal. An outline of the steps: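 Read-out is ELISA of TNFa in primary human endothelial cell–PBMC co-cultures at 24 h after compound. Activity in either direction was fitted against DMSO.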

Read-out in assay [7]: Vascular cell adhesion molecule 1 (VCAM1), VCAM1 (gene 7412)
Description: BSK_LPS_VCAM1: BioMAP Diversity Plus: LPS Assay for Vascular cell adhesion molecule 1 (VCAM1) Biomarker Activity (AID 2283086). The conditions noted are these: primary human HUVEC with PBMC; actives raise or lower the signal. An outline of the steps: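 HUVEC + PBMC co-culture, LPS system; compound 24 h; VCAM-1 by ELISA; bidirectional fit vs DMSO control; parallel SRB (0.1%, TCA-fixed, 560 nm) for cytotoxicity.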

Read-out in a further assay: CD38, CD38 (gene 952)
As to the kind of experiment: BSK_SAg_CD38: BioMAP Diversity Plus: SAg Assay for CD38 Biomarker Activity (AID 2283087). The conditions noted are these: primary human HUVEC with PBMC; actives raise or lower the signal. An outline of the steps: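 Human HUVEC plus PBMC co-culture stimulated with superantigen; CD38 measured by ELISA 24 h after chemical dosing. Fluorescence read-out, bidirectional fit against DMSO; cytotoxicity tracked in parallel by SRB and Alamar Blue.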

Read-out in another assay: CD40, CD40 (gene 958)
As to the kind of experiment: BSK_SAg_CD40: BioMAP Diversity Plus: SAg Assay for CD40 Biomarker Activity (AID 2283088). The conditions noted are these: primary human HUVEC with PBMC; actives raise or lower the signal. An outline of the steps:
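Compounds were dosed onto a human primary endothelial–PBMC co-culture, and after 24 h CD40 was quantified by ELISA using a fluorescence signal. Activity in either direction was fitted relative to DMSO.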

Read-out in another assay: CD69, CD69 (gene 969)
As to the kind of experiment: BSK_SAg_CD69: BioMAP Diversity Plus: SAg Assay for CD69 Biomarker Activity (AID 2283089).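 For AC50: cell surface CD69 protein quantified by ELISA with fluorescence detection.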 The conditions noted are these: primary human HUVEC with PBMC; actives raise or lower the signal. The method in brief:
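Primary human vascular co-culture (umbilical vein endothelium with peripheral blood mononuclear cells) exposed to test chemical for 24 h. CD69 levels quantified by fluorescence ELISA; DMSO served as negative control for bidirectional fitting.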

Read-out in assay [8]: Monocyte Chemoattractant Protein-1 (MCP1), CCL2 (gene 6347)
As to the kind of experiment: BSK_SAg_MCP1: BioMAP Diversity Plus: SAg Assay for Monocyte Chemoattractant Protein-1 (MCP1) Biomarker Activity (AID 2283090). To be noted: primary human HUVEC with PBMC; actives raise or lower the signal. An outline of the steps: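 MCP-1 levels in the endothelial–PBMC SAg co-culture were quantified by ELISA at 24 h post-dosing; both increases and decreases versus DMSO scored. Cytotoxicity monitored by SRB total protein in parallel cultures.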

Read-out in assay [9]: E-selectin (Homo sapiens) (UniProt P16581)
Description: BSK_SAg_Eselectin: BioMAP Diversity Plus: SAg Assay for Eselectin Biomarker Activity (AID 2283091). The conditions noted are these: primary human HUVEC with PBMC; actives raise or lower the signal. An outline of the steps:
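Co-culture: HUVEC + PBMC. Dose compound; 24 h. ELISA for E-selectin. Bidirectional fit vs DMSO.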

Read-out in assay [10]: Monokine induced gamma interferon (MIG), CXCL9 (gene 4283)
As to the kind of experiment: BSK_SAg_MIG: BioMAP Diversity Plus: SAg Assay for Monokine induced gamma interferon (MIG) Biomarker Activity (AID 2283092). The conditions noted are these: primary human HUVEC with PBMC; actives raise or lower the signal. An outline of the steps:
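Endothelial cells and PBMC were co-cultured, exposed to test chemicals, and sampled 24 h later. MIG was measured by ELISA, and responses were fitted in both directions relative to DMSO.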

Assay [11] is described as follows: BSK_SAg_PBMCCytotoxicity: PBMC Cytotoxicity Assessment in the BioMAP Diversity Plus: SAg Assay (AID 2283093).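 For AC50: PBMC superantigen activated with SEB plus TSST-1 one hour after compound addition.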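 Note: PBMC viability measured as Alamar Blue reduction fluorescence at 546/580 nm; fitted both ways against DMSO so a hit may be loss or gain of signal.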 The conditions noted are these: primary human HUVEC with PBMC. An outline of the steps: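 HUVEC/PBMC co-culture; PBMC exposed to chemical 1 h before SEB and TSST-1 activation (20 ng/mL each), incubated 90 h, then Alamar Blue 6 h, fluorescence 546/580 nm. Bidirectional fit versus DMSO baseline.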

Read-out in assay [12]: Interleukin-8 (IL8), CXCL8 (gene 3576)
Description: BSK_SAg_IL8: BioMAP Diversity Plus: SAg Assay for Interleukin-8 (IL8) Biomarker Activity (AID 2283094). The conditions noted are these: primary human HUVEC with PBMC; actives raise or lower the signal. The method in brief: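 ELISA read-out of IL-8 in a primary human vascular co-culture (umbilical vein endothelium plus PBMC), taken 24 h after compound addition. Values derive from bidirectional fits against DMSO negative controls.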

Assay [13] in a line: BSK_SAg_Proliferation: Cell Proliferation Assessment in the BioMAP Diversity Plus: SAg Assay (AID 2283095).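 Note: relative cell number as total protein by SRB absorbance in sub-confluent culture.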 To be noted: primary human HUVEC with PBMC. An outline of the steps:
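Cells (endothelium plus PBMC, human primary) were dosed with chemical, cultured 96 h, fixed in 10% TCA and stained with 0.1% SRB. Absorbance at 560 nm gave relative protein, fitted bidirectionally relative to DMSO.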

The nature of assay [14]: BSK_SAg_SRB: Viability Assessment in the BioMAP Diversity Plus: SAg Assay (AID 2283096).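 Note: cells read one day after compound addition; hits may be either gain or loss of signal compared with DMSO.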 The conditions noted are these: primary human HUVEC with PBMC. The method in brief:
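Human umbilical vein endothelial cells co-cultured with PBMC, read 24 h after compound dosing. Total protein measured by sulforhodamine B staining (0.1% SRB after 10% TCA fixation, absorbance 560 nm); bidirectional fit versus DMSO baseline.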

Values joined by “and” are separate entries in the source; they are usually repeats but may differ in a detail not shown here. Equal entries are not always repeated. More than one record can exist for a structure, and the calls need not agree. Active and inactive are the calls of the source. Rule for the calls: active = hit-call score of the fitted dose curve at least 0.9, where 1 is the maximum; inactive = score below 0.9.

Chain of E-selectin (Homo sapiens) (P16581 whole entry, looked up): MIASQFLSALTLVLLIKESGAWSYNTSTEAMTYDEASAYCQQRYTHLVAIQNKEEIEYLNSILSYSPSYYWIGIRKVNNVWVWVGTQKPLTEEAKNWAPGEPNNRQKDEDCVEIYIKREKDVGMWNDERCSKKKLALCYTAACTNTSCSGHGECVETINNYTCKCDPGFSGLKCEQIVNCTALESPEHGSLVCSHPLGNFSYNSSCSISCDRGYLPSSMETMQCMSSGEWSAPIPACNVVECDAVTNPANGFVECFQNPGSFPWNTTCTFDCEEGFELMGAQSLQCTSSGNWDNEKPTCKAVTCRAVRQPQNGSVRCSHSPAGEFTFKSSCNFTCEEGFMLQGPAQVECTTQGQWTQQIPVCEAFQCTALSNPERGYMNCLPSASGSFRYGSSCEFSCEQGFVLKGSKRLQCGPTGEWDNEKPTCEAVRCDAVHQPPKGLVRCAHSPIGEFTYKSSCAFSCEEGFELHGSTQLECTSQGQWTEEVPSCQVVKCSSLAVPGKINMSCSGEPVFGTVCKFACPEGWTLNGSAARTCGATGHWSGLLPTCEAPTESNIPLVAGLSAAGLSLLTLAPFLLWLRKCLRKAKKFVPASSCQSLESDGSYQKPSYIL
Chain of Tumor necrosis factor (Homo sapiens) (P01375 whole entry, looked up): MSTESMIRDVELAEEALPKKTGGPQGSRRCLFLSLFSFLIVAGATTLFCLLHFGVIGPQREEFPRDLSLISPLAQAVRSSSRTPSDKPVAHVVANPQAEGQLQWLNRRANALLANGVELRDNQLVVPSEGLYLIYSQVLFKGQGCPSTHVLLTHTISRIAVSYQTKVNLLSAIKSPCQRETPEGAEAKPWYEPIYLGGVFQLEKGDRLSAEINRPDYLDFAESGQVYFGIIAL

In general, AC50 refers to the concentration at which the activity in the assay is half-maximal. With `FC(F)(F)C(F)(F)C(F)(F)C(F)(F)C(F)(F)C(F)(F)C(F)(F)C(F)(F)CCS`, the outcome in assay [1], in [2], in assay [3], in assay [4], in assay [5] and in assay [6] was inactive. Moreover, the outcome is “inactive” in [7]; “inactive” in the assay with CD38, CD38 (gene 952); “inactive” with CD40, CD40 (gene 958); “inactive” with CD69, CD69 (gene 969); “inactive” in [8]; “inactive” in assay [9]. For the same compound, the outcome in [10], in assay [11], in assay [12], in assay [13] and in assay [14] was inactive. In addition, in assay [5], the half-maximal activity concentration (AC50) was 1.02 µM (active).

With `CC(C)(C)C(=O)CC(=O)C(F)(F)C(F)(F)C(F)(F)F`, the outcome in assay [1], in assay [2], in assay [3], in assay [4], in assay [5] and in assay [6] was inactive. For the same compound, the outcome was “inactive” in [7]; “inactive” in the assay with CD38, CD38 (gene 952); “inactive” with CD40, CD40 (gene 958); “inactive” in the assay with CD69, CD69 (gene 969); “inactive” in assay [8]; “inactive” in assay [9]. The outcome in assay [10], in assay [11], in assay [12], in [13] and in assay [14] was inactive. Further, the AC50 in [3] was 30 µM (active); in [9] it was 41.1 µM (active); in [11], 53.9 µM (active).

As for `O=C(O)C(F)(F)C(F)(F)C(F)(F)C(F)(F)C(F)(F)C(F)(F)C(F)(F)C(F)(F)C(F)(F)C(F)(F)C(F)(F)C(F)(F)C(F)(F)F`, the outcome in [1], in assay [2], in assay [3], in [4], in assay [5] and in assay [6] was inactive. The outcome in assay [7] is “inactive”; in the assay with CD38, CD38 (gene 952), “inactive”; in the assay with CD40, CD40 (gene 958), “inactive”; in the assay with CD69, CD69 (gene 969) it was “inactive”; in [8], “inactive”; in assay [9], “inactive”. For the same compound, the outcome in assay [10], in assay [11], in [12], in assay [13] and in assay [14] was inactive. The half-maximal activity concentration (AC50) with CD40, CD40 (gene 958) is 869 nM (active).

Regarding `C=C(C)C(=O)OCC(F)(F)C(F)(F)C(F)(F)C(F)(F)C(F)(F)C(F)(F)C(F)(F)F`, the outcome in assay [1], in assay [2], in [3], in assay [4], in [5] and in assay [6] was inactive. In addition, the outcome is “inactive” in assay [7]; “inactive” with CD38, CD38 (gene 952); “inactive” with CD40, CD40 (gene 958); “inactive” with CD69, CD69 (gene 969); “inactive” in assay [8]; “inactive” in assay [9]. Also, the result in assay [10], in [11], in assay [12], in assay [13] and in [14] was inactive. Moreover, the AC50 in [6] was 24.6 nM (active).

For `CCCCCCOC(=O)c1ccccc1O`, the outcome in assay [1] is “inactive”; in [2], “inactive”; in [3], “inactive”; in assay [4], “inactive”; in assay [5] it was “inactive”; with CD38, CD38 (gene 952), “inactive”. The result in assay [10], in assay [12] and in [14] was inactive. For the same compound, the AC50 in assay [2] is 40.6 µM (active); in assay [3] it was 39.8 µM (active); in [5], 40.6 µM (active); in [6], 37.3 µM (active) and 39.6 µM (active); in [7], 40.2 µM (active) and 38.2 µM (active); in the assay with CD38, CD38 (gene 952), 40.5 µM (active). For the same compound, the AC50 in the assay with CD40, CD40 (gene 958) is 45.2 µM (active) and 29.1 µM (active); with CD69, CD69 (gene 969) it was 39.3 µM (active) and 45.2 µM (active); in assay [8], 27.6 µM (active) and 45.1 µM (active); in assay [9], 38.3 µM (active) and 39.5 µM (active); in [11] it was 36.9 µM (active) and 44.8 µM (active); in assay [12], 38.2 µM (active). The AC50 in assay [13] is 38.7 µM (active) and 45.4 µM (active); in [14], 42.4 µM (active).

For the origin of these results see PubChem BioAssay (EPA / NIEHS).
